Data from PubChem BioAssay (NCI).
Compounds without any hit were thinned out: in the full panel of roughly 79,000, 15% have a hit. Values without a mark were called inactive. The source made the active and inactive calls. No stated cut-off is given here; in the data, active means growth inhibition above about 70%; inactive means the rest. Where a SMILES comes first, the peptide text is derived from it. The star is where a group is joined. Cbz = O=C(OCc1ccccc1)*; CH2Cl = ClC*

Legend:
[1] = NCI Yeast Anticancer Drug Screen. Data for the rad50 strain (AID 155);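 further: 0% = growth of vehicle-only cultures of the same strain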; details: S. cerevisiae rad50 strain growth inhibition, stronger effect = higher value
Outline: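 Growth of the mutant yeast was measured after compound exposure and referenced to vehicle-treated cultures.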

[2] = NCI Yeast Anticancer Drug Screen. Data for the mec2-1 strain (AID 157); details: S. cerevisiae mec2-1 strain, stronger effect = higher value
Outline: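 Test agents were screened against the mec2-1 yeast strain, with defined DNA repair or cell cycle alteration. Growth was scored as inhibition against vehicle-only controls.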

[3] = NCI Yeast Anticancer Drug Screen. Data for the sgs1 mgt1 strain (AID 161);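 further: 0% = growth of cultures given vehicle only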; details: S. cerevisiae sgs1 mgt1 strain, stronger effect = higher value
Outline: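 Inhibition of yeast growth, normalised to vehicle-treated controls, is reported for a strain bearing genetic alterations in DNA damage repair.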

[4] = NCI Yeast Anticancer Drug Screen. Data for the cln2 rad14 strain (AID 165);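 further: 0% = growth equal to vehicle treated cultures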; details: S. cerevisiae cln2 rad14 strain, stronger effect = higher value
Outline: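 Growth of compound-exposed yeast (cln2 rad14 genotype) measured and expressed as inhibition relative to vehicle.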

[5] = NCI Yeast Anticancer Drug Screen. Data for the bub3 strain (AID 167); details: S. cerevisiae bub3 mutant strain, stronger effect = higher value
Outline: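 Whole-cell yeast assay. The mutant strain was incubated with compounds, and growth inhibition was determined by comparison with vehicle-treated cells.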

[6] = NCI Yeast Anticancer Drug Screen. Data for the mlh1 rad18 strain (AID 175); details: S. cerevisiae mlh1 rad18 strain growth inhibition, stronger effect = higher value
Outline: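 In this whole-cell yeast screen, a strain with altered DNA damage repair is challenged with compound, and its growth is measured against matched vehicle-treated controls.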

[7] = at 5.0 µM (retest, dose inferred, filed as 0.5)
[8] = at 50.0 µM (retest, dose inferred, filed as 5.0)

Row | Compound | growth inhibition [1, 7] | growth inhibition [1, 8] | growth inhibition ([1]; at 50.0 µM) | growth inhibition [2, 7] | growth inhibition [2, 8] | growth inhibition ([2]; at 50.0 µM) | growth inhibition [3, 7] | growth inhibition [3, 8] | growth inhibition ([3]; at 50.0 µM) | growth inhibition [4, 7] | growth inhibition [4, 8] | growth inhibition ([4]; at 50.0 µM) | growth inhibition [5, 7] | growth inhibition [5, 8] | growth inhibition ([5]; at 50.0 µM) | growth inhibition [6, 7] | growth inhibition [6, 8] | growth inhibition ([6]; at 50.0 µM)
1 | c1ccc(CN2CCC3(CC2)SSC2(CCN(Cc4ccccc4)CC2)SS3)cc1 | 0% | 34% | 73.1% (active) | 14% | -3% | 24.4% | 5% | 35% | 30.9% | 31% | 21% | 29.8% | 16% | 18% | 42.2% | 7% | 19% | 45.9%
2 | O=NN(CCCl)C(=O)NCCSSCCNC(=O)N(CCCl)N=O (tested in a mixture with another compound) | 29% | 62% | 36.1% | 20% | 39% | 38.6% | 40% | 77% (active) | 59.1% | 14% | 29% | 21.6% | 30% | 38% | 14.2% | 73% (active) | 96% (active) | 72.1% (active)
3 | CC(C)CC(NC(=O)OCc1ccccc1)C(=O)NC(Cc1ccccc1)C(=O)CCl (stereo not drawn) (Cbz-Leu-Phe-CH2Cl; configuration not given here) | 43% | 62% | 28.9% | 48% | 86% (active) | 58.5% | 27% | 46% | 53.8% | 16% | 52% | -8.15% | 51% | 77% (active) | 87.5% (active) | 46% | 74% (active) | 54.9%
4 | CC(C)(C)C(=O)Nc1ccc2c(c1)C(=O)c1ccccc1C2=O | 62% | 96% (active) | 82% (active) | 44% | 85% (active) | 79.2% (active) | 44% | 91% (active) | 80.7% (active) | 38% | 75% (active) | 83.2% (active) | 46% | 71% (active) | 87.5% (active) | 62% | 96% (active) | 86.5% (active)
5 | Cc1ccc(C(=O)/C=C/c2ccccc2)cc1 | 8% | 42% | 52% | -6% | 14% | 13.7% | 1% | 38% | 36.6% | 0% | -22% | -22% | 6% | 19% | 9.3% | 2% | 24% | 82.1% (active)
6 | CC(=O)N1c2ccccc2Sc2ccc(C(=O)CCl)cc21 | 14% | 79% (active) | 95.7% (active) | 19% | 95% (active) | 95.7% (active) | 15% | 91% (active) | 93.9% (active) | 9% | 50% | 81.2% (active) | 8% | 91% (active) | 95.8% (active) | 30% | 94% (active) | 94.7% (active)
7 | COC1(OC)C(C#N)(C#N)C2(C(=O)Nc3ccccc32)C1(OC)OC (stereo not given) | 11% | -4% | 15.4% | -12% | -16% | 12.2% | -2% | -25% | 97% (active) | -4% | -7% | 28% | -14% | 38% | -7.6% | 10% | -22% | 90% (active)
8 | OC(/C=C/c1ccccc1)(c1ccccc1)c1nc2ccccc2s1 (stereo not given) | 35% | 98% (active) | -8% | 59% | 98% (active) | 1.95% | 5% | 97% (active) | -11.3% | 26% | 93% (active) | -23.1% | 6% | 98% (active) | -12.8% | 20% | 96% (active) | -3.45%
9 | COc1ccc2c(c1)Cc1ccccc1C2=O | 14% | 34% | 15.8% | 3% | 8% | 4% | 0% | 1% | 6.75% | 1% | 3% | -0.35% | 75% (active) | 85% (active) | 40.6% | 2% | 14% | 9.1%
10 | Cc1cccc(/C=N/NC(=S)Nc2ccc(Cl)cc2)n1 | 6% | 98% (active) | 70% (active) | 0% | 97% (active) | 81.8% (active) | -5% | 98% (active) | 87% (active) | -25% | 96% (active) | 86.5% (active) | -12% | 98% (active) | 87.2% (active) | 35% | 98% (active) | 88.8% (active)
11 | O=C(O/N=C(/Cc1ccccc1)c1ccccc1)c1ccccc1 | -15% | 63% | 90.3% (active) | -10% | 72% (active) | 28.1% | -1% | 76% (active) | 88.8% (active) | -6% | 92% (active) | 43.6% | -17% | 66% | 18.4% | 3% | 87% (active) | 93.2% (active)
12 | O=C(Nc1ccccc1)C(F)(F)C(F)(F)C(F)(F)F | 6% | 2% | 12.6% | -1% | -24% | 12.7% | 17% | 14% | -0.35% | 5% | 5% | 26.1% | 15% | 27% | -1% | 5% | 28% | 11.6%
13 | Cn1nc2c(c(Cl)c1=O)Nc1ccccc1O2 | -32% | -16% | 0.85% | -9% | -34% | -30.4% | -20% | -19% | -24.8% | -8% | -9% | 23.1% | -45% | -18% | 1.35% | -25% | -14% | -6.7%
14 | CC(C)(C)NCc1cc(C(C)(C)C)cc(-c2ccc(Cl)cc2)c1O | 26% | 92% (active) | 84.8% (active) | 13% | 91% (active) | 88.4% (active) | 7% | 88% (active) | 86.5% (active) | 44% | 55% | 76.8% (active) | 12% | 91% (active) | 83.9% (active) | 25% | 93% (active) | 84.6% (active)
15 | COC(=O)c1ccc(C)cc1C1CN=NC12Cc1cc(C)ccc1C2=O (stereo not given) | 10% | 50% | 5.35% | 8% | 44% | 19.6% | 5% | 67% | 68.6% | 6% | 44% | 37.2% | 6% | 73% (active) | 46.1% | 13% | 65% | 65%
16 | CCO/C=C1\N=C(C(O)(c2ccc(Cl)cc2)c2ccc(Cl)cc2)OC1=O | -1% | 3% | 48.7% | 1% | 16% | 16% | -2% | 1% | 18.8% | 1% | -1% | 44.5% | 13% | 8% | 43.1% | -1% | 10% | 34%
17 | CCc1cc2c(c3c1C(=O)CC3)C(C)(C)CCC2 | 1% | 96% (active) | 11% | 2% | 96% (active) | 34.6% | 1% | 97% (active) | 6.4% | 2% | 97% (active) | 13.8% | 12% | 97% (active) | 48.5% | -6% | 97% (active) | 5%
18 | CCCCCCCCCCCCn1cnc2ncnc(Cl)c21 | 6% | 48% | 98.2% (active) | 7% | 54% | 99% (active) | 11% | 68% | 98.7% (active) | 2% | 28% | 98.4% (active) | -4% | 41% | 98.8% (active) | 6% | 63% | 98.6% (active)
19 | CCCC/C=C(\CCCNCCCC)[Si](C)(C)C | 52% | 96% (active) | 89.9% (active) | 49% | 99% (active) | 92.8% (active) | 77% (active) | 99% (active) | 93.3% (active) | 53% | 98% (active) | 90.8% (active) | 78% (active) | 99% (active) | 91% (active) | 81% (active) | 98% (active) | 90.7% (active)
20 | CCNC1(C2c3ccccc3-c3ccccc32)c2ccccc2-c2ccccc21 | 13% | 84% (active) | 20% | -17% | 25% | 11.8% | 4% | 84% (active) | 44.1% | -12% | 36% | 18.5% | -4% | 71% (active) | 58.4% | 30% | 74% (active) | 37%
